Values without a mark were called inactive. Rule as the data show it: active = inhibition above about 65%; inactive = the rest.
system: Fam108b; assay: Fam108b inhibition by ABPP, late-stage follow-up, biochemical, gel-based ABPP, recombinant soluble Fam108b, HTS hits, complex proteome (AID 588651); conditions: FP-rhodamine labeling in proteome, at 20 µM, stronger effect = higher value;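 also: Fam108b spiked into mouse brain membrane proteome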

Structure (SMILES) | inhibition [%]
NC(Cc1cc(O)c(O)cc1O)C(=O)O (stereo not drawn) | 0
C[n+]1c(-c2ccccc2)c2cc(N)ccc2c2ccc(N)cc21 | 0
Cc1ccccc1N1C(=O)/C(=C/c2ccco2)C(=O)NC1=S | 0
